The full data set covers some 7,900 targets. This sample favours those with a hit. About 0.6% of all pairs of compound and target were hits.

Chain of UniProt Q13895 (Q13895 whole entry, looked up): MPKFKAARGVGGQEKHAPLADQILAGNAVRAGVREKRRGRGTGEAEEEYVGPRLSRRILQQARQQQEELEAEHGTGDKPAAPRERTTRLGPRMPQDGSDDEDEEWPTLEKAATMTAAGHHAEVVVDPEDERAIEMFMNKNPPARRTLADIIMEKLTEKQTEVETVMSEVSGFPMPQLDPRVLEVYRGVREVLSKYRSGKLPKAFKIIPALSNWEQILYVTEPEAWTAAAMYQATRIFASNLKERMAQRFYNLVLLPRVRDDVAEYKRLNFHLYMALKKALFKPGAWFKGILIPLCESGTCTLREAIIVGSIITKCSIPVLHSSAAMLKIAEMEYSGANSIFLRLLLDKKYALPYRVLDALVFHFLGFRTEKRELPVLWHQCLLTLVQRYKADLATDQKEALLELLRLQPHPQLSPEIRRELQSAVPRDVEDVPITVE
Chain of UniProt Q10589 (Q10589 whole entry, looked up): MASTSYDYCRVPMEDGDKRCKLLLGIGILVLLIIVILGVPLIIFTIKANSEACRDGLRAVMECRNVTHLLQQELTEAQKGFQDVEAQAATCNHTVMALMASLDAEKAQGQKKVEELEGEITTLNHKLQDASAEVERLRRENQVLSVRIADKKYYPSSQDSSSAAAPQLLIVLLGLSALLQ
Chain of UniProt Q9UI12 (Q9UI12 whole entry, looked up): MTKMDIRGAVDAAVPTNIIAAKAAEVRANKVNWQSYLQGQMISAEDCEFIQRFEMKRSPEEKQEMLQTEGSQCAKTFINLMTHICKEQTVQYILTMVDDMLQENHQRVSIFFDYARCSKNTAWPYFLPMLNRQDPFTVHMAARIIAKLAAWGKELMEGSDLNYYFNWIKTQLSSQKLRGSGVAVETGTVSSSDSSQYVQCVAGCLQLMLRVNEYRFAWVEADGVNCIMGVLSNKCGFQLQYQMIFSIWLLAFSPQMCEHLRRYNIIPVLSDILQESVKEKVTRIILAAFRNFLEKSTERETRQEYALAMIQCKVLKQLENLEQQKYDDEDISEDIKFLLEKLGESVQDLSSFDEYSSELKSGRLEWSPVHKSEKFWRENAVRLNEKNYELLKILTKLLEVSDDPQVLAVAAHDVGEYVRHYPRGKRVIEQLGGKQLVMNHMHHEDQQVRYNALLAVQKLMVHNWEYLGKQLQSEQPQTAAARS
Chain of UniProt Q99798 (Q99798 whole entry, looked up): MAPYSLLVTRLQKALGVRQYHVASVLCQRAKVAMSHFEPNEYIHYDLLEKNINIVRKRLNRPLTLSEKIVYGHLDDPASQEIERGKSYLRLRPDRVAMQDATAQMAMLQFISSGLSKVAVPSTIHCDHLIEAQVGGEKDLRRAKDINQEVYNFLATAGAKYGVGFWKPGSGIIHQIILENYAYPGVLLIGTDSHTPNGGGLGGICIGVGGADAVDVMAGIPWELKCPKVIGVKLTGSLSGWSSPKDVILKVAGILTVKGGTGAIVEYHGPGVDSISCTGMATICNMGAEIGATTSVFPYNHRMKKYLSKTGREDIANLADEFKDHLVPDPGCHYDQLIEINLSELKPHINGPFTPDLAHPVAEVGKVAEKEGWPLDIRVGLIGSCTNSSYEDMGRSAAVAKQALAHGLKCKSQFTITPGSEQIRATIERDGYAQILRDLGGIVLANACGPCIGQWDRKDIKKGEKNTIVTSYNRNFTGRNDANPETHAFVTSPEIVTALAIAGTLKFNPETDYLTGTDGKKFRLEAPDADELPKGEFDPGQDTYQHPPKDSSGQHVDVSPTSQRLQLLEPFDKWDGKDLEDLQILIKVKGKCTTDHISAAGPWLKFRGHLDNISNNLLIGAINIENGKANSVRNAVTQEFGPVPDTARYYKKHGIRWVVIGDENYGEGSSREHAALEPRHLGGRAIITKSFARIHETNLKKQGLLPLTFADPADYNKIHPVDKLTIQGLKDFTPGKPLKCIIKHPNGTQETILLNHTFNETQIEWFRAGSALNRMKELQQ
Chain of UniProt Q9NWB6 (Q9NWB6 whole entry, looked up): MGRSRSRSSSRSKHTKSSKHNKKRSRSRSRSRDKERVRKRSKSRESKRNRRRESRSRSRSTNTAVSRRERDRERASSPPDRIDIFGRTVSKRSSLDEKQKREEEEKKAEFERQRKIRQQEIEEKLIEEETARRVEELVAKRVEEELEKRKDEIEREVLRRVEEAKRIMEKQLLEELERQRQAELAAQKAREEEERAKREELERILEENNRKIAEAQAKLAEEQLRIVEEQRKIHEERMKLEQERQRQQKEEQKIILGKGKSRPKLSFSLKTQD
Chain of UniProt Q9Y587 (Q9Y587 whole entry, looked up): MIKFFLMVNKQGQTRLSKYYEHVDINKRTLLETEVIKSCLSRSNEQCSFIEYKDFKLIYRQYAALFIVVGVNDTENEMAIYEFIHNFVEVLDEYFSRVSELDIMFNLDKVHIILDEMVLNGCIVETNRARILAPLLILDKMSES
Chain of UniProt Q9Y679 (Q9Y679 whole entry, looked up): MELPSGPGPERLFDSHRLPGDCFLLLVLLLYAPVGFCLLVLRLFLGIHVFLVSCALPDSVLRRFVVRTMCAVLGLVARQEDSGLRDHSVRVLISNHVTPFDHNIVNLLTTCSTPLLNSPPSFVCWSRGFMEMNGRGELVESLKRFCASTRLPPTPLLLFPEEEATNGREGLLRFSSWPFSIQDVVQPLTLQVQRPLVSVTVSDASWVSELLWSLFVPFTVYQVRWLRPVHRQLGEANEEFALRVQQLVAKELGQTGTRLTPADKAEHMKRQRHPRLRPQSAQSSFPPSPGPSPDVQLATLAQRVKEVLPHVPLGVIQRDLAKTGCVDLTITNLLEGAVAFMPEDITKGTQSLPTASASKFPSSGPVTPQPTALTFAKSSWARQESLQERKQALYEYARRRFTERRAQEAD
Chain of UniProt Q8N6T3 (Q8N6T3 whole entry, looked up): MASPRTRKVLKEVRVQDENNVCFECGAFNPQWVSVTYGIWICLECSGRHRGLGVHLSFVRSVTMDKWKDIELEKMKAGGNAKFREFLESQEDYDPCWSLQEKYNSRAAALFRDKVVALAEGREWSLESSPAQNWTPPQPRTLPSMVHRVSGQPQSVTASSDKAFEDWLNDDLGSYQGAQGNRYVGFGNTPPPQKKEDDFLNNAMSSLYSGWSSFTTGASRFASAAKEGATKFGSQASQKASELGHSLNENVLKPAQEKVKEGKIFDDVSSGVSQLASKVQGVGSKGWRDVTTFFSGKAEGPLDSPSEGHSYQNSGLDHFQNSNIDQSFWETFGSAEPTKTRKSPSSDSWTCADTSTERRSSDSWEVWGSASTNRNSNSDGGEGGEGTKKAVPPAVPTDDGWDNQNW
Chain of UniProt O14965 (O14965 whole entry, looked up): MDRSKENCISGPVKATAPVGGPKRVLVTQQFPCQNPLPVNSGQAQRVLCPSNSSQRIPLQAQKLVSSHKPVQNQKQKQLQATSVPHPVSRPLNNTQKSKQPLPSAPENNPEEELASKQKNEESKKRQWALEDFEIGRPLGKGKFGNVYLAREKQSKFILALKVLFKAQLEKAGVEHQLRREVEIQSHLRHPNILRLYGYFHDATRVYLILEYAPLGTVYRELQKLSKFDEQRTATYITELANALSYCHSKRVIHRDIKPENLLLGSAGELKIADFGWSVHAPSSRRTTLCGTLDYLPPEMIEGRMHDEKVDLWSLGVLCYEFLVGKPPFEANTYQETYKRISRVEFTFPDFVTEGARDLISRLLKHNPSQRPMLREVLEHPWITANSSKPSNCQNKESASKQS
Chain of UniProt O00170 (O00170 whole entry, looked up): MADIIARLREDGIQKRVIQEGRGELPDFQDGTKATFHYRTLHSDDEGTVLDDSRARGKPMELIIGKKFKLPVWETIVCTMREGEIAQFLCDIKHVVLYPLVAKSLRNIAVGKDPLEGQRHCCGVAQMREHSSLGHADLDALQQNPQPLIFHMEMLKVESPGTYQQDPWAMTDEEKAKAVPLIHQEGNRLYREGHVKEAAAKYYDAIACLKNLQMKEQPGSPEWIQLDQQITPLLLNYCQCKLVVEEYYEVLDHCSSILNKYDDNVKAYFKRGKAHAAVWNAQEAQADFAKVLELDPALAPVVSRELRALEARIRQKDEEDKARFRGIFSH
Chain of UniProt Q9H845 (Q9H845 whole entry, looked up): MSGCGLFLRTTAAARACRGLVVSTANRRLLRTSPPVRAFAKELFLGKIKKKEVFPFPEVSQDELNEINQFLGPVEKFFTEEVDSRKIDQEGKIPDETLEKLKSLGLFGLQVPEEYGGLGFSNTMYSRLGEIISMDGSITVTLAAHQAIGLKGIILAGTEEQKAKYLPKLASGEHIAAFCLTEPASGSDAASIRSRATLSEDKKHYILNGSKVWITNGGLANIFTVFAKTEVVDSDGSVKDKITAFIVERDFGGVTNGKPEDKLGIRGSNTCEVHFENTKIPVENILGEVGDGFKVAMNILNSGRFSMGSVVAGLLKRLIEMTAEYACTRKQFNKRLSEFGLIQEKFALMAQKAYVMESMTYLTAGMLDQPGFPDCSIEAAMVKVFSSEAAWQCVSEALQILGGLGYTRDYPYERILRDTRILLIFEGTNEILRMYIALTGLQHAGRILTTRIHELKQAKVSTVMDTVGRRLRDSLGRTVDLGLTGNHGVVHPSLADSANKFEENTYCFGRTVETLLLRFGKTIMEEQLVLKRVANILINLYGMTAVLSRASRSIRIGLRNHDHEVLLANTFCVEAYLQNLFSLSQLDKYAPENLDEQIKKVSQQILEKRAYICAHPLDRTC
Chain of UniProt P11766 (P11766 whole entry, looked up): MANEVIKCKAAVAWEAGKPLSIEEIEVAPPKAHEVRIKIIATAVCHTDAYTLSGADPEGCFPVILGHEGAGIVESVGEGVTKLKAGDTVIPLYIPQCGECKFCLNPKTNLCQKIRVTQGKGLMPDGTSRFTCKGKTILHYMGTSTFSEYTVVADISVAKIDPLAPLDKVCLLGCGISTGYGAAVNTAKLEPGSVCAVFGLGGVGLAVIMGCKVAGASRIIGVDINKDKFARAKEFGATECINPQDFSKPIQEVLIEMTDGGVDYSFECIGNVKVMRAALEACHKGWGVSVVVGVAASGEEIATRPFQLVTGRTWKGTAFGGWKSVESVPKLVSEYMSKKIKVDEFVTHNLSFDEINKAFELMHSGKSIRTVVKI

Compound in the test: c1cn2cc(-c3ccc4cn[nH]c4c3)nc(Nc3ccc(N4CCOCC4)cc3)c2n1 [entospletinib]
The test can be described thus: log2 fold change, soluble protein after heating vs DMSO (PISA); higher = thermal stabilisation; K562 cells, 10 uM, 30 min; active = over 0.2 and 3.5 SD of the protein, either way, in both replicates (recomputed). Summed up: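 K562 cells at 2×10^6 cells/mL were given 10 μM compound for 30 min. Aliquots then went through 3 min of heating across 48°C-58°C, were pooled, and were extracted in PBS with 0.5% NP-40 at 4°C, and the supernatant after 21,000xg for 90 min was quantified by TMTpro 16plex LC-MS/MS with channel sums equalised. Thermal stability relative to control samples, from duplicates, is given as log2 fold change.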
Take AURKA (UniProt O14965): the log2 fold change is 0.282 (inactive).

In the case of AGO1 (UniProt Q9UL18), the log2 fold change was -0.2 (inactive). With ARFGAP1 (UniProt Q8N6T3) the figure was -0.032 (inactive). The value for ACAD9 (UniProt Q9H845) was 0.02 (inactive); that for ALDH2 (UniProt P05091) was -0.025 (inactive). Turning to AP4S1 (UniProt Q9Y587), the log2 fold change was 0.039 (inactive).

As to BST2 (UniProt Q10589), the log2 fold change is -0.009 (inactive). Take ARGLU1 (UniProt Q9NWB6): the log2 fold change is -0.013 (inactive). With ATP6V1H (UniProt Q9UI12) the figure was 0.004 (inactive); with ACO2 (UniProt Q99798), -0.008 (inactive). For the target AUP1 (UniProt Q9Y679), the log2 fold change was -0.025 (inactive).

As for AIP (UniProt O00170), the log2 fold change is -0.031 (inactive).

Consider BYSL (UniProt Q13895), for which the log2 fold change was -0.065 (inactive). With ADH5 (UniProt P11766) the figure was -0.025 (inactive); with ACACB (UniProt O00763), -0.077 (inactive).

The record behind these values is the supplement of paper PMC10849652.
